Source: PubChem BioAssay
Pol beta inh-1: blocks human DNA polymerase beta activity | P06746 | Pol beta primer extension/strand displacement, fluorescence kinetic | Potency, µM (highest dose often 114 µM), for inactives: at the top dose activity change, negative = inhibition, actives largely listed as inhibitors | 340,000 compounds, 1.3% hits; note: potency is the fitted concentration of half-maximal effect; % is set by controls: 0 for no effect and ±100 for the full control effect
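Values derive from four-parameter Hill fits of normalized kinetic data: reads at 0 and 10 min following addition of 50 nM substrate to 10 nM Pol beta preincubated 15 min with compound.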
Pol eta inh-1: DNA polymerase eta (human) inhibition; Potency, µM (highest dose often 114 µM), inactives show at the highest dose activity change, negative = inhibition, most hits filed as inhibitors; Q9Y253; recombinant Pol eta, fluorescent DNA replication assay; 390,000 compounds, 1.2% hits; note: potency is the fitted concentration of half-maximal effect; % is set by controls: 0 for no effect and ±100 for the full control effect
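Fluorescent replication assay: 50 nM final substrate added after a 15 min room-temperature compound preincubation with 10 nM enzyme. Signal taken at 0 min and again at 10 min.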
PI5P4Ka inh: inhibitors of human PI5P4K alpha; 330,000 compounds, 1.2% hits; P48426; max response, %; PI5P4Kalpha enzyme, ADP-Glo luminescence, 60 min; hits give low values; active = max response of -50% or lower; inconclusive = between -30% and -50%; inactive = -30% or higher; note: value at the top dose of about 77 µM; % is set by controls: 0 for no effect and ±100 for the full control effect
Target sequence (P48426 whole entry, looked up): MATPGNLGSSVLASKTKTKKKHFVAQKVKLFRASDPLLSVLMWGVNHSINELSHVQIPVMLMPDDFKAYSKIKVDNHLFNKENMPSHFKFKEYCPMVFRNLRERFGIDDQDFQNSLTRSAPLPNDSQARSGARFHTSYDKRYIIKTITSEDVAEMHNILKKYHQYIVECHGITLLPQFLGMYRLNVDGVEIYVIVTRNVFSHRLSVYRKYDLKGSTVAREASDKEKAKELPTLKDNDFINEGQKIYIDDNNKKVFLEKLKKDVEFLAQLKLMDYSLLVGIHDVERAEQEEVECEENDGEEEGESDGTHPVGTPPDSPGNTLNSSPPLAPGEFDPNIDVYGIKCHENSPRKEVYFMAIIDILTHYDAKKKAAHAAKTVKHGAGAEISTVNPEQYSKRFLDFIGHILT
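Compounds were pin-transferred onto PI5P4Kalpha and substrate in HEPES pH 7.4 buffer with EGTA, CHAPS and 5% DMSO. ATP (5 microM final) started the reaction, which ran 60 minutes at room temperature before ADP-Glo detection.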
FEN1 inhibitor: inhibitors of human flap endonuclease 1 | P39748 | Potency, µM (highest dose often 114 µM), inactives show top-dose activity change, negative = inhibition, hits mostly inhibitors | Recombinant FEN1 flap cleavage, fluorescence, 15 min | AID 588795 | 390,000 compounds, 0.35% hits; note: potency is the fitted concentration of half-maximal effect; % is set by controls: 0 for no effect and ±100 for the full control effect; nearly all actives have a fitted effect of over 65% in size
Target sequence (P39748 whole entry, looked up): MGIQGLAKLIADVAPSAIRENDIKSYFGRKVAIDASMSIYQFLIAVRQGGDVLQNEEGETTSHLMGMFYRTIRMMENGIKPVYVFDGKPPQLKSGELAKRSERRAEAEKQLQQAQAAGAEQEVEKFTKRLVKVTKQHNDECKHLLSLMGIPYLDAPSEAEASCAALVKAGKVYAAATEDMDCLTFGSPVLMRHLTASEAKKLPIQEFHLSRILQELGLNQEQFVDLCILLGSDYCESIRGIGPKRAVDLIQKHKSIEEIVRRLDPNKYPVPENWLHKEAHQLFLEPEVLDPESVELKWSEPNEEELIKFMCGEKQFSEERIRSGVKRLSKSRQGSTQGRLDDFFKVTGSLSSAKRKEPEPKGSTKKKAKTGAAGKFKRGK
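Recombinant FEN1 (10 nM) was preincubated with pin-transferred compounds for 15 min at room temperature, then flap DNA substrate (50 nM final) was added. Plates were read at 0 and 15 min, and normalized concentration–response data were fitted to a four-parameter Hill equation.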
POLI inh: blocks human DNA polymerase iota activity | Pol iota fluorescent replication assay, 10 min | Q9UNA4 | Potency, µM (titrated, usually from 115 µM), for inactives: at the highest dose activity, negative = inhibition, usual class: inhibitors | 390,000 compounds, 1% hits; note: potency is the fitted concentration of half-maximal effect
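Fluorescent replication assay read twice, at 0 min and 10 min after adding 50 nM (final) substrate. Enzyme (10 nM) and compounds were first incubated 15 min at room temperature; enzyme-free buffer wells were negative controls.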
Pol kappa inh-1: blocks human DNA polymerase kappa activity; Q9UBT6; purified Pol kappa, fluorescent DNA synthesis assay, 10 min; Potency, µM (top dose mostly 107 µM), inactives show top-dose activity, negative = inhibition, most hits filed as inhibitors; 400,000 compounds, 0.53% hits; note: potency is the fitted concentration of half-maximal effect; % is set by controls: 0 for no effect and ±100 for the full control effect
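Inhibition of 10 nM Pol kappa is measured by a fluorescent read-out at 0 and 10 min following addition of 50 nM substrate (final), with a 15-min room-temperature compound preincubation.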
Pol beta inh-2: Validate hits inhibiting human DNA polymerase beta | shares compounds with Pol beta inh-1 | Pol beta primer extension/strand displacement, fluorescence kinetic | Potency, µM, usual class: inhibitors | 250 compounds, 87% hits | AID 540280; calls by dose curve; note: potency is the fitted concentration of half-maximal effect
Klenow inh: inhibits Klenow fragment polymerase in counter-screen. shares compounds with Pol beta inh-1. Klenow exo- polymerase counter-screen, fluorescent DNA substrate. activity change, negative = inhibition, % at 57.1 µM. 250 tested, under 10 active. AID 540300
HIV RT counter: HIV-1 RT inhibition, pol beta selectivity check | shares compounds with Pol beta inh-1 | HIV-1 RT polymerase activity, counter-screen | activity % (negative = inhibition, positive = activation), % at 57.1 µM | 250 tested, under 10 active | AID 540301
POLB valid: validation of human DNA polymerase beta inhibitors | AID 540325 | inhibition, % at 10 µM | shares compounds with Pol beta inh-1 | radiolabeled primer extension gel assay, phosphorimager | 110 compounds, 91% hits;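 active = inhibition at 10 µM of 30% or more; inconclusive = no clear call, values can overlap the other calls; inactive = inhibition at 10 µM under 30%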
PGK validate: TbPGK inhibition, hit validation. shares compounds with Pol kappa inh-1. TbPGK coupled GAPDH assay, Kinase-Glo luminescence. Potency, µM (titrated, usually from 57.5 µM), inactives show top-dose activity change, negative = inhibition, usual class: inhibitors. 500 compounds, 79% hits. AID 686980; note: potency is the fitted concentration of half-maximal effect; % is set by controls: 0 for no effect and ±100 for the full control effect; nearly all actives have a fitted effect of over 65% in size
POLI cherry-pick: Confirm cherry-picked inhibitors of human polymerase iota | Potency, µM, most hits filed as inhibitors | shares compounds with Pol kappa inh-1 | 1,500 compounds, 77% hits | Pol iota primer extension, TAMRA/BHQ fluorescence; note: potency is the fitted concentration of half-maximal effect
Pol kappa inh-2: Pol kappa (human) inhibition, cherry-pick confirmation. purified Pol-kappa, fluorescent strand-displacement substrate. Potency, µM, actives largely listed as inhibitors. 920 compounds, 76% hits. shares compounds with Pol eta inh-1; note: potency is the fitted concentration of half-maximal effect
Pol eta inh-2: Pol eta (human) inhibition, cherry-pick confirmation; shares compounds with Pol eta inh-1; Pol eta primer extension, TAMRA/BHQ fluorescence, 10 min; Potency, µM, usual class: inhibitors; 2,600 compounds, 64% hits; AID 720502; note: potency is the fitted concentration of half-maximal effect
The depositor's hits bear a star; ? = inconclusive; . = no result given; [ ] = another dose, or the depositor's remark. Rows were chosen to be rich in hits. Some 2.8% of all compounds tested hit in one or more screens of this group. Unless noted, calls come from the whole dose curve; as a rule, active = well fitted curve in the direction sought with a large enough effect; inconclusive = small, poorly fitted or top-dose-only effect, or another doubt; inactive = no such curve, though single readings can be large; an effect the other way counts as inactive or inconclusive.

SMILES	Pol beta inh-1	Pol eta inh-1	PI5P4Ka inh	FEN1 inhibitor	POLI inh	Pol kappa inh-1	Pol beta inh-2	Klenow inh	HIV RT counter	POLI cherry-pick	Pol eta inh-2	others
N#CC1=C(N)N2C(=C(C#N)C1c1ccc(Br)cc1)Nc1ccccc12 (stereo unspecified)	13µM*	56µM*	-25	-4%	?	-40%	16*	-28	39	?	.
CC(=O)c1ccc(NC(=S)NC(=O)/C=C/c2ccco2)cc1	-8%	?	-10	-13%	?	-32%	.	.	.	.	.
Cc1cc(=O)[nH]c(/N=C(\N)Nc2ccc(Oc3ccccc3)cc2)n1	0%	-20%	1	12%	84%	-3%	.	.	.	.	.
CC(Oc1cc(F)ccc1[N+](=O)[O-])C(=O)N(C)CC(=O)Nc1ccccc1C(F)(F)F (stereo unspecified)	0%	-6%	-7	4%	24%	-4%	.	.	.	.	.
CC1CC(C)C(=O)C(C(CC2CC(=O)NC(=O)C2)OC(=O)CC(=O)c2ccccc2)C1 (stereo unspecified)	.	-12%	-5	4%	40%	0%	.	.	.	.	.
Cc1ccccc1OCC(=O)Nc1ccc2c(c1)OCO2	20%	-21%	0	-9%	23%	-5%	.	.	.	.	.
O=C(N/N=C/c1cccnc1)c1ccccc1Cl	-29%	-9%	0	-12%	?	-4%	.	.	.	.	.
CCOc1ccc(-n2c(SCC(=O)N3CCc4ccccc43)nnc2-c2c[nH]c3ccccc23)cc1	1µM*	5.6µM*	6	2%	?	0%	1.4*	-10	26	30*	76*
COc1ccc(CCNC(=O)Cn2nc(C)c3c(C)n(-c4ccccc4)nc3c2=O)c(OC)c1	35%	-6%	-8	18%	?	0%	.	.	.	.	.
CSc1ccccc1NC(=O)c1noc2c1CCC2	10µM*	28µM*	.	?	20µM*	?	32*	-10	3	67*	60*	POLB valid=93*
CCOC(=O)c1ccccc1NC(=O)c1ccc2nccnc2c1	8.9µM*	20µM*	-24	?	?	?	28*	-3	3	?	30*	POLB valid=54*
Cc1nn(-c2ccccc2)c2nc(-c3ccco3)cc(C(=O)O)c12	14µM*	7.9µM*	?	?	?	28µM*	25*	-37	?	.	30*	POLB valid=65*
Cc1oc(C(=O)O)cc1COc1cccc2cccnc12	10µM*	8.9µM*	-8	?	10µM*	?	16*	-23	2	67*	?
COc1cccc(C(=O)Nc2ccc3c(c2)C(=O)c2ccccc2C3=O)c1	10µM*	?	-23	-23%	?	-9%[60.1 µM]	14*	?	10	?	.
O=c1c2ccccc2nc2ccc(NCc3ccco3)nn12	?	?	-26	-21%	?	-37%	.	.	.	.	?
COc1ccc(CN(CCC(c2ccccc2)c2ccco2)C(=O)c2ccco2)cc1 (stereo unspecified)	20µM*	79µM*	?	-9%	50µM*	-41%	32*	-19	4	.	?	POLB valid=100*
Cc1cc(NC(=O)NC(C(F)(F)F)C(F)(F)F)no1	21%	-7%	2	-3%	-7%	-20%	.	.	.	.	.
CN(C)c1ccc(/C=C/c2ccnc3ccccc23)c(F)c1	.	.	.	?	17%	3%	.	.	.	.	.
COC(=O)c1ccccc1NC(=O)c1noc2c1CCC2	10µM*	20µM*	.	?	20µM*	?	32*	-33	7	38*	30*	POLB valid=73*
Cc1cc(C(F)F)n2nc(C(=O)Nc3sc4c(c3C(N)=O)CCC4)nc2n1	16µM*	20µM*	?	?	20µM*	?	32*	-13	-14	?	?	POLB valid=18
CC(C)CCn1nnnc1C(c1ccccc1)N1CCN(C)CC1 (stereo unspecified)	3%	-1%	-1	7%	9%	5%	.	.	.	.	.
CN(CC(=O)NC(=O)NCc1ccco1)Cc1nc2ccccc2c(=O)[nH]1	20µM*	?	.	-20%	25µM*	?	35*	-26	37	60*	?	POLB valid=83*
Cc1nnc(NC(=O)COc2ccc3c(C)cc(=O)oc3c2)s1	20µM*	10µM*	?	12%	?	-23%	22*	3	-4	60*	76*	POLB valid=96*
C=C(C)C(=O)Nc1cccc(C2=NOC3(C2)C[C@H](C(N)=O)N(C(=O)c2ccccc2)C3)c1 (stereo partly specified)	18µM*	13µM*	-28	-17%	50µM*	?	28*	-32	-1	.	27*	POLB valid=86*;PGK validate=?
Nc1nc(SCc2ccc(Cl)cc2Cl)nc2nc3c(cc12)CCCC3	10µM*	?	-4	4%	79µM*	-25%	35*	287	-4	34*	.
C=CCn1c(=N)c(C(=O)NCCCOC)cc2c(=O)n3cccc(C)c3nc21	17%	?	9	-11%	-11%	-6%	.	.	.	.	.
CC(C)CCNC(=O)c1cccc(-n2cnc3cccnc32)c1	-2%	-12%	.	14%	5%	-13%	.	.	.	.	.
